Laboratory results reported in PubChem BioAssay AID720522 (National Center for Advancing Translational Sciences (NCATS), 2013).
The campaign covered roughly 1,400 compounds. About 60 (4%) were called active. Not shown: some 7% with an inconclusive outcome. Calls follow the shape of the dose curve; as a rule, active = well fitted inhibition curve with a large enough effect; inconclusive = small, poorly fitted or top-dose-only effect; inactive = flat fitted curve, though single readings scatter. The list is a sample of the results.

target: Luciferin 4-monooxygenase (Photinus pyralis) (UniProt P08659); assay: Nrf2 qHTS screen for inhibitors: Purified Fluc Biochemical Counterscreen for Hit Validation; conditions: purified firefly luciferase, luminescence inhibition; series mostly up to 57.5 µM; activity change, negative = inhibition: at the top concentration; also: nearly all actives have a fitted effect of over 65% in size
Sequence (P08659 whole entry, looked up): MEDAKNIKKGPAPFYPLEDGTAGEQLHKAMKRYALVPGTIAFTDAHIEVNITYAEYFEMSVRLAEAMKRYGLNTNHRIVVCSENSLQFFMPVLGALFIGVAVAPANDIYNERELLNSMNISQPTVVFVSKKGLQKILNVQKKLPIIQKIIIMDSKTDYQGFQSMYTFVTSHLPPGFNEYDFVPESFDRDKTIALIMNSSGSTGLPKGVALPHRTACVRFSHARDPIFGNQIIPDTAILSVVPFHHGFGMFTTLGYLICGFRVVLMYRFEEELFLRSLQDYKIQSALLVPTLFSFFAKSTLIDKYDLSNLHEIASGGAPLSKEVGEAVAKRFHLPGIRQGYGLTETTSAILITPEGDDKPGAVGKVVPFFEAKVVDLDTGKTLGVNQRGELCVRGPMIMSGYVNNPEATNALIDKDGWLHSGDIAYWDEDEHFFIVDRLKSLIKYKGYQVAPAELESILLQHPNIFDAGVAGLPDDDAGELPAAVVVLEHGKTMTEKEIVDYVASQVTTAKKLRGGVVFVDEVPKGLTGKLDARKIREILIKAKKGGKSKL
From the text: Nrf2 is a transcription factor that maintains cellular redox homoestasis and protects cells from xenobiotics. Nrf2 binds to the antioxidant response element (ARE) to induce gene expression of a broad spectrum of genes that encode for antioxidants. […] Finding a small molecule that act as an inhibitor of Nrf2 function would represent a novel therapeutic target that could lead to improvement in survival of patients undergoing chemo- and/or radio- therapy.
A biochemical assay in 1536 well format was developed and utilized to remove compounds that inhibit the luciferase reporter (Fluc) rather than the Nrf2 enzyme. Inhibition of this assay = false positive inhibition of Nrf2.
NIH Chemical Genomics Center [NCGC]
NIH Molecular Libraries Probe Centers Network [MLPCN]
Assay Submitter (PI): Shyam Biswal, Johns Hopkins University
[1] Shibata T., et al., Genetic alteration of Keap1 confers constitutive Nrf2 activation and resistance to chemotherapy in gallbladder cancer. Gastroenterology, 2008.
[2] Sjoblom T., et al., The consensus coding sequences of human breast and colorectal cancers. Science, 2006.
Three microliter of substrate solution containing 50mM Tris acetate, 13.3 mM Mg-acetate, 0.01mM ATP, 0.01% Tween, 0.05% BSA and 0.01mM D-Luciferin (Sigma, #L9504) was dispensed into 1536 well white solid bottom assay plate (Greiner Bio, #789173-F). Twenty-three nanoliter of compounds dissolved in DMSO at different concentrations was added to the plate using a Kalypsys 1536-pin tool. Then 1 uL of firefly luciferase reagent containing 50mM Tris-acetate and 0.04uM P. pyralis luciferase (Sigma, #L9506) was added. The final DMSO concentration was maintained at 0.56%. Luminescence signal was acquired using the PerkinElmer Viewlux plate reader after incubation at room temperature for 10 minutes.
% is scaled to controls: 0 for no effect and ±100 for the full control effect; potency is read from the fitted curve at half-maximal effect.

Structure (SMILES)	activity change, negative = inhibition	Potency
CCCCCCCCn1c2c(c(=N)c3c1CCC3)CCCC2	1.69% (inactive)	
Cn1nccc1C(=O)NC1CCCc2c1cnn2-c1ccc(F)cc1F (stereo not given)	2.08% (inactive)	
CC1CCN(S(=O)(=O)c2ccc(NC(=O)C3CC(=O)N(c4ccccc4)C3)cc2)CC1 (stereo not given)	-0.62% (inactive)	
CC1(C)CC(N2CCN(C(c3ccccc3)c3ccccc3)CC2)=CC(=[N+]2CCCCC2)C1	-16% (inactive)	
O=c1[nH]c(SCc2cccc(F)c2)nc2ccccc12	-12.6% (inactive)	
CC(=O)N1c2ccc(S(=O)(=O)N3CCCC(C(=O)Nc4cccc(Cl)c4)C3)cc2CC1C (stereo not given)	2.21% (inactive)	
COc1ccc(CC(=O)Nc2nc(-c3ccc(F)c(F)c3)cs2)cc1OC	-1.67% (inactive)	
CC1CCCN(S(=O)(=O)c2ccc(C(=O)Nc3nnc(-c4ccncc4)o3)cc2)C1 (stereo not given)	2.31% (inactive)	
CC(=O)N1c2ccc(S(=O)(=O)N3CCCC(C(=O)NCc4ccc(Cl)cc4)C3)cc2CC1C (stereo not given)	-0.0313% (inactive)	
CC(=O)OC(C)C[N+](C)(C)C (stereo not given)	-2.04% (inactive)	
CCOC(=O)c1cnc(-n2nc(C)cc2C)nc1NNc1cc(C)nc(-c2ccccc2)n1	4.06% (inactive)	
COc1ccc(OC)c(Cc2cnc3nc(N)nc(N)c3c2C)c1	-2.63% (inactive)	
COc1ccc(CCNC(=O)c2ccc(CS(=O)(=O)c3ccc(Br)cc3)o2)cc1OC	-8.22% (inactive)	
Cc1cccc(N2CCN(C(=O)CCS(=O)(=O)c3ccc4c(c3)NC(=O)C(C)S4)CC2)c1C (stereo not given)	2.31% (inactive)	
CC[C@H]1CN2CCc3cc(OC)c(OC)cc3[C@@H]2C[C@@H]1C[C@H]1NCCc2cc(OC)c(OC)cc21	0.375% (inactive)	
COc1cccc(-c2nc(CS(=O)(=O)CC(=O)N3CCN(c4cc(C)ccc4C)CC3)c(C)o2)c1	-16.5% (inactive)	
CC(=NNC(=S)N1CCCCCC1)c1ccccn1		12 µM (active)
O=C(Nc1ccncc1)c1c(F)cccc1F	0.655% (inactive)	
COCCn1c(SCC(=O)Nc2ccccc2F)nc2c(c1=O)SCC2	-0.508% (inactive)	
CC(=O)N1CCCc2cc(S(=O)(=O)N3CCCC(C(=O)N4CCN(c5cccc(Cl)c5)CC4)C3)ccc21 (stereo not given)	-0.273% (inactive)	

Structure (SMILES)	activity change, negative = inhibition	Potency
O=C(CSc1nnc2c(n1)[nH]c1ccccc12)NC1CCCCC1	-1.71% (inactive)	
CN(C)c1ccc(/C=C/c2sc3ccccc3[n+]2CCCCBr)cc1	2.47% (inactive)	
CNC(=O)c1cccc2nc3ccccc3nc12	1.57% (inactive)	
O=C(CN1C(=O)c2ccccc2S1(=O)=O)N1CCc2ccccc21		4.26 µM (active)
Cc1ccc(S(=O)(=O)N2CCN(c3ncnc4ccccc34)CC2)cc1		inactive
COc1cccc(-c2nnc(NC(=O)c3ccc(S(=O)(=O)N(CC(C)C)CC(C)C)cc3)o2)c1	-0.563% (inactive)	
Cc1cc(C(=O)NC2CCCc3c2cnn3-c2cccc(C)c2C)c(C)o1 (stereo not given)	-15.8% (inactive)	
C=CCC1(CC=C)CCCN1C(=O)c1cc(COc2ccc(-n3cncn3)cc2)on1	0.848% (inactive)	
O=C(CCC(=O)N1CCN(S(=O)(=O)c2ccc(Cl)cc2)CC1)NCc1cccc(C(F)(F)F)c1	2.67% (inactive)	
Cc1ccc(NS(=O)(=O)c2cccs2)cc1S(=O)(=O)N1CCCCCC1	-0.678% (inactive)	
C[n+]1ccc(/C=C/c2c[nH]c3ccccc23)cc1	2.78% (inactive)	
CCCOc1ccc(Cc2c(Cl)nc(SC)nc2NC)cc1	-1.64% (inactive)	
CC(C)Cn1c(N)c(C(=O)COC(=O)CN2C(=O)C3CC=CCC3C2=O)c(=O)n(C)c1=O (stereo not given)	0.523% (inactive)	
CN(Cc1cccnc1)C(=O)c1cc(COc2ccc3ncccc3c2)on1	-3.7% (inactive)	
Cc1oc2c(F)c(F)c(F)c(F)c2c1S(=O)(=O)Nc1cccc(C(F)(F)F)c1	-1.25% (inactive)	
Cc1c(Cl)cccc1NC(=O)Cn1cc(C(=O)c2cccs2)c2ccccc21	-11.4% (inactive)	
COc1ccc(C(=O)C[n+]2ccc(N)c(C)c2C)cc1	-0.956% (inactive)	
Cc1ccc(S(=O)(=O)N2C[C@@H]3CCCC[C@@H]3[C@@H](C)[C@H]2c2cn(Cc3ccccc3)c3ccc(F)cc23)cc1	2% (inactive)	
Cc1cc(C)cc(NS(=O)(=O)c2ccc(Oc3ncc(C(F)(F)F)cc3Cl)cc2)c1	1.28% (inactive)	
Cc1nc(N2CCOCC2)c2c(C)c(C(=O)Nc3ccc(C(F)(F)F)cc3)sc2n1	-11.7% (inactive)	

Structure (SMILES)	activity change, negative = inhibition	Potency
O=C(CC(O)(C(F)(F)F)C(F)(F)F)Nc1ccc(Cl)c(Cl)c1	1.69% (inactive)	
CCOc1ccc(S(=O)(=O)N2CCCCC2)cc1NC(=O)CN1CCCC1c1cccs1 (stereo not given)	-0.627% (inactive)	
O=C(OCCOc1ccccc1Cl)c1cc(S(=O)(=O)N2CCCCC2)ccc1N1CCOCC1	2.03% (inactive)	
Cc1ccc(NC(=O)C2CC(=O)N(c3ccc4c(c3)OCCO4)C2)cc1S(=O)(=O)N1CCCCCC1 (stereo not given)	-12.3% (inactive)	
COc1ccc(CCNc2cc(N3CCN(C(=O)c4ccccc4OC)CC3)ccc2[N+](=O)[O-])cc1OC	-10.5% (inactive)	
CCNS(=O)(=O)c1ccc(CCC(=O)N2CCN(c3cc(Cl)ccc3C)CC2)cc1	2.95% (inactive)	
CCC(C)N1C(=O)S/C(=C/c2ccc(Sc3nc4ccccc4[nH]3)o2)C1=O (stereo not given)	-3.17% (inactive)	
O=C(Nc1ccc(Br)cn1)C1CCN(S(=O)(=O)c2cccs2)CC1	1.61% (inactive)	
N#CC(C#N)=CN=c1ccn(Cc2ccc(Cl)cc2Cl)cc1	-2.69% (inactive)	
Cc1csc[n+]1CCC1CCCCC1	-0.381% (inactive)	
OCCCNc1nccc(-c2cc(Nc3cccc(Cl)c3)ncn2)n1	-22.4% (inactive)	
CCCN(c1ccc(C(C)C)cc1)S(=O)(=O)c1c(C)[nH]c(=O)[nH]c1=O	-1.53% (inactive)	
CC1(C)O[C@@H]2CC3C4C[C@H](F)C5=CC(=O)C=CC5(C)C4C(O)CC3(C)[C@]2(C(=O)CO)O1 (stereo not given in full)	-1.87% (inactive)	
Cc1cc(C)c(-c2csc(NC(=O)CCCc3nc4ccccc4c(=O)[nH]3)n2)c(C)c1	1.65% (inactive)	
O=C1C=C(c2ccnc3cc(Cl)ccc23)C[C@@H](c2ccc3c(c2)OCO3)C1	-0.462% (inactive)	
COc1ccc(N2CCN(C(=O)CSCc3nc(-c4ccccc4Cl)oc3C)CC2)cc1	0.323% (inactive)	
CCCOc1ccc(C(=O)Nc2ccc3oc(-c4cccc(Cl)c4Cl)nc3c2)cc1	0.869% (inactive)	
CCCCNc1nc2c(c(=O)n(C)c(=O)n2C)n1Cc1cccc(OC)c1	2.33% (inactive)	
O/N=C(\C[n+]1ccccc1)c1ccc(Br)cc1	-0.184% (inactive)	
CC(=O)Nc1ccc(Nc2c3ccccc3nc3ccccc23)cc1	-10.2% (inactive)	
